Assay outcomes (PubChem)
Pf gamet viab: late stage P. falciparum gametocyte viability inhibitors, primary screen, ATP luminescence, HTS | P. falciparum stage V gametocytes, 24 h | 150,000 tested, 0.065% active | inhibition, % at 10.9 µM;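 active means inhibition above the mean plus 3 SD of compounds within the control limits, set per campaign, cut at about 38% in these data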;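 further: 0% = DMSO wells and 100% = medium only without gametocytes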
EP2 modulator: EP2 receptor modulators, cAMP readout, primary screen, cell-based, HTRF cAMP, PGE2 stimulation; Prostaglandin E2 receptor EP2 subtype (Homo sapiens), P43116; EP2-expressing cells, cAMP HTRF FRET, PGE2 co-stimulation; induction, % at 25 µM; 260,000 tested, 0.83% active;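 active means compounds whose cAMP rise, as percent of the full-agonist control response, exceeds 60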;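 further: rat C6 glioma line stably carrying human EP2 under a CMV promoter; the protocol text gives 20 µM as final concentration; 100% = response of wells given 1 µM PGE2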
Target sequence (P43116 whole entry, looked up): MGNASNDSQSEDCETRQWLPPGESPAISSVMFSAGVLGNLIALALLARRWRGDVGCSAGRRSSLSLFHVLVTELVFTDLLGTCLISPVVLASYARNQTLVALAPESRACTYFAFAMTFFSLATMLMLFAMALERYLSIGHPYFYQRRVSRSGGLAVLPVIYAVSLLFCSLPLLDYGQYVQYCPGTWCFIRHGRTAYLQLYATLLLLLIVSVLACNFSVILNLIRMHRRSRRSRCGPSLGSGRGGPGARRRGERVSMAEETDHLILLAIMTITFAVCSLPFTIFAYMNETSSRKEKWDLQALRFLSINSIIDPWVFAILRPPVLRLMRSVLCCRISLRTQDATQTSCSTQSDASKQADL
S1P3 antagonist: S1P3 receptor antagonists, primary screen, cell-based. Sphingosine 1-phosphate receptor 3 (Homo sapiens), Q99500. CHO S1P3 NFAT-BLA reporter, FRET fluorescence, antagonist mode. inhibition, % at 4.98 µM. AID 485, 2006. 170,000 tested, 0.27% active;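 active means inhibition above the plate cutoff, the mean inhibition of test wells on that plate plus 3 SD, cut at about 28% in these data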;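 further: cells challenged with S1P at its EC80 of 0.8 µM; blue over green emission ratio from cleaved BLA substrate after 4 h stimulation; 0% = S1P-stimulated wells and 100% = unstimulated DMSO-only wells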
S1P4 agonist: S1P4 receptor agonists, primary screen, cell-based; S1P4-expressing cell line, agonist reporter assay; 220,000 tested, 0.35% active; Sphingosine 1-phosphate receptor 4 (Homo sapiens), O95977; activation, % at 4.98 µM; in the data active means activation above about 11%;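 further: 0% = DMSO vehicle and 100% = reference agonist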
S1P4 antagonist: S1P4 receptor antagonists, primary screen, cell-based; Sphingosine 1-phosphate receptor 4 (Homo sapiens), O95977; S1P4-expressing cells, antagonist mode, reporter read-out; inhibition, % at 4.98 µM; 220,000 tested, 0.26% active; in the data active means inhibition above about 29%;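 further: 0% = wells stimulated with agonist and 100% = vehicle wells without agonist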
PGE2 EP2 inh: human EP2 receptor antagonists, primary screen, TR-FRET cAMP, C6 glioma cells | Prostaglandin E2 receptor EP2 subtype (Homo sapiens), P43116 | C6 glioma cells expressing human EP2; cells stimulated with saturating PGE2 | inhibition, % at 25 µM | 260,000 tested, 0.52% active | AID 1422, 2008;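 active means percent inhibition above 40 after rounding to a whole number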;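 further: rat C6 glioma host cells with rolipram phosphodiesterase inhibitor present; the protocol text gives 20 µM as final concentration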
EP2 cAMP induct: cAMP induction in EP2, EP4, beta2-AR and parental cells, confirmation, counter-screen for EP2 modulator project, cell-based, five parallel assays, C6 glioma, HEK293. shares compounds with EP2 modulator. 1,300 tested, 47% active. cAMP HTRF induction; plus low (about EC15) PGE2 agonist. calls only at 20 µM (by protocol);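 active means cAMP induction above 50% in the main assay while under 30% in all four parallel counter assays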;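 further: rat C6 glioma cells stably expressing human EP2 receptor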
* hit, by the source's call. Sampled rows, rich in hits. Any-hit rate of the full collection: about 1.9%.

`Cc1cc(-c2cncnc2C2CCN(C(=O)c3ccc4ncccc4c3)CC2)on1` gave EP2 modulator -28.
Screening CC1Cc2nc(SCC(N)=O)n(Cc3ccccc3)c(=O)c2S1 (stereo not drawn) returned EP2 modulator 28, S1P3 antagonist -18 and PGE2 EP2 inh 12.
`CC(C)(Sc1ccc(CCN(CCCCC2CCCCC2)C(=O)NC2CCCCC2)cc1)C(=O)O` gave EP2 modulator 66*, PGE2 EP2 inh 13 and EP2 cAMP induct inactive.
Screening C=CCn1c(SCc2c(C)noc2C)nc2ccccc2c1=O returned EP2 modulator 71*, S1P4 agonist -1, S1P4 antagonist 11, PGE2 EP2 inh 3 and EP2 cAMP induct inactive.
`O=C(/C(=C/O)N=Nc1ccc(Cl)cc1)c1ccncc1` gave Pf gamet viab 0, EP2 modulator -15, S1P4 agonist -2, S1P4 antagonist -7 and PGE2 EP2 inh 11.
Screening Cn1nc(C(F)(F)F)c(/C=N/OC(=O)c2ccccc2)c1Sc1ccc(Cl)cc1 returned EP2 modulator 70*, S1P4 agonist 0, S1P4 antagonist -7, PGE2 EP2 inh 14 and EP2 cAMP induct inactive.
Screening CCOC(=O)c1cnn(-c2nc(-c3ccccc3)cs2)c1C(F)(F)F returned EP2 modulator 25, S1P4 agonist 1, S1P4 antagonist -7 and PGE2 EP2 inh 5.
Screening CCCC/C(=N\NC(=O)c1ccc(Br)o1)c1ccccc1 returned Pf gamet viab 8, EP2 modulator 55, S1P3 antagonist -14, S1P4 agonist 1, S1P4 antagonist -10, PGE2 EP2 inh 18 and EP2 cAMP induct inactive.
Screening CCn1c(SCC(=O)NCc2ccccc2)nnc1-c1ccco1 returned EP2 modulator -4 and PGE2 EP2 inh 18.
For Cc1ccc2nc(SCC(=O)NCc3ccc4c(c3)OCO4)c(C#N)cc2c1 the results were EP2 modulator -5 and PGE2 EP2 inh 10.
COc1ccc(C(=O)Nc2cc(C)nn2-c2nc3ccccc3[nH]2)c(OC)c1 was read as Pf gamet viab 11, EP2 modulator 70*, S1P3 antagonist 5, S1P4 agonist 0, S1P4 antagonist -7, PGE2 EP2 inh 7 and EP2 cAMP induct active.
Screening O=C(Nc1ccccc1Cl)N1CCSc2ccccc21 returned EP2 modulator 77*, S1P3 antagonist 6, S1P4 agonist 1, S1P4 antagonist -25, PGE2 EP2 inh 9 and EP2 cAMP induct active.
`Cc1cc(C)c2[nH]c3nc(SC(C)C(=O)Nc4ccccc4C)nnc3c2c1` (stereo not drawn) gave EP2 modulator -4 and PGE2 EP2 inh 9.
CCOC(=O)c1ccccc1NC1c2ccccc2C(=O)N1c1cc(C)ccn1 (stereo not drawn) was read as EP2 modulator 69*, S1P4 agonist -1, S1P4 antagonist 0, PGE2 EP2 inh 10 and EP2 cAMP induct active.
Cc1ccc2nc(N3CCC(C(=O)O)CC3)nc(-c3ccccc3)c2c1 was read as EP2 modulator 91*, S1P3 antagonist 10, S1P4 agonist 1, S1P4 antagonist -5, PGE2 EP2 inh 13 and EP2 cAMP induct inactive.
O=c1cc(N2CCCCC2)c(-c2ccccc2)nn1Cc1ccc(F)cc1 was read as Pf gamet viab -14, EP2 modulator 88*, S1P3 antagonist -7, S1P4 agonist 0, S1P4 antagonist -3, PGE2 EP2 inh 7 and EP2 cAMP induct active.
COc1ccc2cc(C)c3nn(CN4CCCC4)c(=O)n3c2c1 was read as EP2 modulator -12.
Screening Cc1c(-c2ccccc2)n[nH]c1C(=O)N1CCN(C2CCCCC2)C(=O)C1 returned EP2 modulator -7 and PGE2 EP2 inh 6.
CCN1CCCC1CN(Cc1ccccn1)Cc1ccc(Sc2ncccn2)o1 (stereo not drawn) was read as EP2 modulator -21 and PGE2 EP2 inh 8.
For CC(=O)c1cc(C#N)c(SCc2ccccc2)nc1C the results were EP2 modulator 72*, S1P4 agonist 0, S1P4 antagonist -12, PGE2 EP2 inh 2 and EP2 cAMP induct active.
Screening COc1cccc2c1C(=O)c1c(O)c3c(c(O)c1C2=O)C[C@@](O)(C(=O)CO)C[C@@H]3O[C@H]1C[C@H](N)[C@@H](O)[C@H](C)O1 returned PGE2 EP2 inh 18.
`CN1c2ccccc2Oc2nnc(Cl)cc21` gave Pf gamet viab -21, EP2 modulator 24, S1P3 antagonist -6, S1P4 agonist 0, S1P4 antagonist 2 and PGE2 EP2 inh 10.
`O=c1cc(N2CCCCC2)c(-c2ccccc2)nn1Cc1c(Cl)cccc1Cl` gave Pf gamet viab -2, EP2 modulator 80*, S1P4 agonist 1, S1P4 antagonist 10, PGE2 EP2 inh 2 and EP2 cAMP induct active.
`CCc1ccccc1NC(=O)/C(=C/c1ccco1)c1ccccc1` gave Pf gamet viab -31, EP2 modulator 68*, S1P4 agonist 0, S1P4 antagonist 19, PGE2 EP2 inh 5 and EP2 cAMP induct active.
Cc1noc(C)c1CSc1nc2ccccc2c(=O)n1-c1ccccc1 was read as Pf gamet viab -5, EP2 modulator 53, S1P3 antagonist 7, S1P4 agonist 2, S1P4 antagonist -22, PGE2 EP2 inh 15 and EP2 cAMP induct inactive.
`Cc1sc(-c2cc3cc(Cl)ccc3oc2=O)nc1-c1ccccc1` gave EP2 modulator 14 and PGE2 EP2 inh 11.
Screening CCOC(=O)c1c(NC(=O)CC(C)C)sc(C(C)=O)c1C returned Pf gamet viab 8, EP2 modulator 52, S1P4 agonist -1, S1P4 antagonist -23, PGE2 EP2 inh 6 and EP2 cAMP induct inactive.
Cc1noc(C)c1CCC(=O)N1CCN(Cc2ccccc2F)C[C@@H]1C(C)C was read as EP2 modulator -5.
For c1ccc(Cc2nc3ccccc3n2Cc2ccccc2)cc1 the results were Pf gamet viab 3, EP2 modulator 75*, S1P4 agonist 0, S1P4 antagonist -19, PGE2 EP2 inh 3 and EP2 cAMP induct active.
